Assay [1] can be described thus: qHTS assay to identify small molecule agonists of the hypoxia (HIF-1) signaling pathway - cell viability counter screen (AID 1224844; calls by dose curve; note: nearly all actives have a fitted effect of over 50% in size; note: potency is the fitted concentration of half-maximal effect). The method, boiled down:
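Cytotoxicity measured by CellTiter-Glo ATP luminescence in the wells also read for beta-lactamase signal. Cells were HRE-bla ME-180 (2,000/well, 0.5% dialyzed FBS), exposed to compounds for 17 h at 37C.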
Background: In qHTS, concentration-response curves come from the screen itself.

Assay [2] can be described thus: qHTS assay to identify small molecule agonists of H2AX (AID 1224845; active = well fitted activation curve with a large enough effect in the signal ratio in the repeat runs, not every such curve was filed as active; the % refers to the signal ratio). Summed up: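 Wild-type CHO-K1 cells plated overnight, then exposed 3 hr at 37C to compounds at 15 concentrations (0.76% DMSO). Lysed, then HTRF anti-pH2AX(S139)-cryptate/anti-H2AX-d2 detection after 24 hr at room temperature; emissions 665 and 620 nm.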
Assay [3] is described as follows: qHTS assay to identify small molecule agonists of the hypoxia (HIF-1) signaling pathway (AID 1224846; active = well fitted activation curve with a large enough effect in the signal ratio in the repeat runs, not every such curve was filed as active; the % refers to the signal ratio). The method, boiled down: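 Compounds added to ME-180 cells carrying hypoxia-response-element beta-lactamase reporter (0.5% dialyzed FBS, 5 h preplating), 17 h at 37C; agonist activity detected by CCF4-AM B/G FRET read-out.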
Assay [4] in a line: qHTS assay to identify small molecule antagonists of the estrogen related receptor (ERR) signaling pathway from Tox21 library (AID 1224848). Note: nearly all actives have a fitted effect of over 50% in size. Summed up:
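First, 2,000 ERR cells per well were plated and held 6 h at 37 C/5% CO2. Next, compounds in DMSO were pinned in and left 18 h at 37 C. Finally, ONE-Glo was added and luminescence read after 30 min at room temperature.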

The nature of assay [5]: qHTS assay to identify small molecule agonists of the estrogen related receptor (ERR) signaling pathway from Tox21 library (AID 1224849; calls by dose curve; note: nearly all actives have a fitted effect of over 15% in size). Particulars: ERR reporter cell line, ONE-Glo luciferase, 18 h. The method, boiled down:
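Luminescent agonist read-out (One-Glo, 30-minute room-temperature incubation) following 18-hour compound treatment at 37 C of the ERR cell line, which had been plated 6 hours before dosing.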

Assay [6] is described as follows: qHTS RealTime-Glo MT Cell Viability Assay in HepG2 cells - 24 hour (AID 1224867). Note: nearly all actives have a fitted effect of over 50% in size. The method, boiled down:
(§1)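 HepG2 cells were seeded at 600 cells/well together with NanoLuc luciferase and a cell-permeant prosubstrate, preincubated 5 h at 37 C/5% CO2, then pin-dosed with compounds in DMSO. Nonlytic luminescence from viable cells was read at each time point.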

Assay [7] is described as follows: A CellTox Green Cytotoxicity Assay to monitor cytotoxicity in HEK293 cells - 0 hour (AID 1224869). Note: nearly all actives have a fitted effect of over 50% in size. Summed up:
(§2)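 Fluorescence from a DNA-binding dye excluded by viable cells was measured repeatedly in the same HEK293 wells (600 cells/well) during continuous compound exposure at 37 C. Each assay gives one read point: 0, 8, 16, 24, 32 or 40 h.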

A short description of assay [8]: qHTS RealTime-Glo MT Cell Viability Assay in HepG2 cells - 40 hour (AID 1224870). Note: nearly all actives have a fitted effect of over 50% in size. Note: potency is the fitted concentration of half-maximal effect. Summed up: (§3)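 HepG2 cells mixed with RealTime-Glo MT reagents (NanoLuc plus cell-permeant prosubstrate) were seeded at 600 cells/well, incubated 5 h at 37 C/5% CO2, then pinned with compounds in DMSO; nonlytic luminescence tracked viability during 40 h treatment.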
The nature of assay [9]: A CellTox Green Cytotoxicity Assay to monitor cytotoxicity in HEK293 cells - 40 hour (AID 1224871). Note: nearly all actives have a fitted effect of over 45% in size. Summed up: as §2
Assay [10] is described as follows: qHTS RealTime-Glo MT Cell Viability Assay in HEK293 cells - 16 hour (AID 1224872). The method, boiled down: (§4)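 HEK293 cells were seeded at 600 cells/well together with NanoLuc luciferase and cell-permeant prosubstrate, preincubated 5 h at 37 C/5% CO2, then given compound in DMSO by pintool. Luminescence from viable-cell prosubstrate reduction was read repeatedly over 40 h.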

Assay [11] can be described thus: qHTS RealTime-Glo MT Cell Viability Assay in HepG2 cells - 8 hour (AID 1224873). Note: nearly all actives have a fitted effect of over 55% in size. The method, boiled down:
as §3

Assay [12] can be described thus: A CellTox Green Cytotoxicity Assay to monitor cytotoxicity in HEK293 cells - 24 hour (AID 1224875). Note: nearly all actives have a fitted effect of over 45% in size. The method, boiled down:
as §2

Assay [13] is described as follows: A CellTox Green Cytotoxicity Assay to monitor cytotoxicity in HepG2 cells - 16 hour (AID 1224876). Note: nearly all actives have a fitted effect of over 45% in size. The method, boiled down:
(§5)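 Real-time cytotoxicity: fluorescence of a cell-impermeant cyanine dye binding DNA of dead HepG2 cells, measured repeatedly (0–40 h) during compound exposure at 37 C. Cells seeded 600/well with reagent, dosed after 5 h.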

A short description of assay [14]: qHTS RealTime-Glo MT Cell Viability Assay in HepG2 cells - 32 hour (AID 1224877). Note: nearly all actives have a fitted effect of over 55% in size. Note: potency is the fitted concentration of half-maximal effect. The method, boiled down:
as §1

Assay [15] can be described thus: A CellTox Green Cytotoxicity Assay to monitor cytotoxicity in HepG2 cells - 24 hour (AID 1224878). Note: nearly all actives have a fitted effect of over 45% in size. The method, boiled down: as §5
The nature of assay [16]: A CellTox Green Cytotoxicity Assay to monitor cytotoxicity in HepG2 cells - 40 hour (AID 1224879). Note: nearly all actives have a fitted effect of over 40% in size. Summed up:
as §5

Assay [17] can be described thus: qHTS RealTime-Glo MT Cell Viability Assay in HEK293 cells - 0 hour (AID 1224880). The method, boiled down: (§6)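 Luminescence, which tracks viable cell number through reduction of the prosubstrate to a NanoLuc substrate, was read over continuous 37 C culture. Cells (600/well) were premixed with reagent and rested 5 h before 23 nL of compound in DMSO was pinned.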
Assay [18] is described as follows: qHTS assay to identify small molecule agonists of H2AX - cell viability counter screen (AID 1224847; calls by dose curve; note: top concentration of the series differs between compounds; nearly all actives have a fitted effect of over 30% in size). The method, boiled down:
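Cytotoxicity counter screen in wild-type CHO-K1 cells: a 3 hr compound treatment at 37C across 15 concentrations, followed by CellTiter-Glo luminescence to gauge viable cells.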

Assay [19] can be described thus: qHTS RealTime-Glo MT Cell Viability Assay in HEK293 cells - 32 hour (AID 1224868). Note: nearly all actives have a fitted effect of over 50% in size. Note: potency is the fitted concentration of half-maximal effect. Summed up:
as §4

Assay [20] in a line: qHTS RealTime-Glo MT Cell Viability Assay in HEK293 cells - 40 hour (AID 1224874). Note: nearly all actives have a fitted effect of over 50% in size. Note: potency is the fitted concentration of half-maximal effect. To be noted: RealTime-Glo luminescence; max response: stronger effect = lower value. Summed up:
as §6

Structures are written as SMILES. Where “and” joins values, the source holds several entries; their conditions need not be identical. Equal values may be shown once. Inconclusive results are not listed. Where a structure was tested more than once in an assay, its records may differ in their call. Calls of active or inactive are those of the source. Unless noted, calls come from the whole dose curve; as a rule, active = well fitted curve in the direction sought with a large enough effect in the repeat runs; inconclusive = weak or mixed curves; inactive = no such curve, though single readings can be large; an effect the other way counts as inactive or inconclusive.
% is set by controls: 0 for no effect and ±100 for the full control effect.

In the case of `COc1ccccc1N`, the Potency entry in assay [1], in [2], in assay [4], in assay [6], in assay [7] and in assay [8] was “inactive” each time. Besides, the Potency result in [9], in assay [10], in [11], in assay [12], in assay [13] and in assay [14] was “inactive” in each case. Also, the Potency result in assay [15] and in assay [16] was “inactive” throughout. Besides, the call in assay [3] and in assay [17] was inactive. Further, the activity change, positive = activation in assay [5] (at 92.4 µM (top of the series)) was 8.48% (inactive) and 0.539% (inactive) and 1.9% (inactive).
Take `CC(Cl)(Cl)C(=O)O`: the Potency result in assay [1], in assay [2], in assay [18], in assay [6], in [19] and in [7] was “inactive” each time. In addition, the Potency result in assay [8], in assay [9], in assay [11], in assay [12], in assay [13] and in assay [14] was “inactive” throughout. In addition, the Potency entry in [15] and in assay [16] was “inactive” throughout. Further, the result in [3] and in [17] was inactive.
`Oc1ccccc1-c1ccccc1`: the Potency result in [1], in assay [2], in [6], in assay [19], in assay [7] and in [8] was “inactive” each time. Besides, the Potency entry in assay [9], in [11], in assay [12], in [13] and in assay [14] was “inactive” throughout. The compound was classed as inactive in assay [3] and in [17]. The max response in assay [20] is -9.5% (inactive) [middle of 4 runs].
As for `C1CCC(NC2CCCCC2)CC1`, the Potency entry in assay [1], in assay [2], in assay [18], in assay [6], in assay [7] and in [8] was “inactive” throughout. The Potency entry in assay [9], in assay [11], in [12], in assay [13], in assay [14] and in assay [15] was “inactive” in each case. Besides, the Potency entry in assay [16] was “inactive”. The compound was called inactive in [3] and in assay [17]. Moreover, the max response in assay [20] was 3.03% (inactive) and 3.3% (inactive) and 2.02% (inactive).
For the compound `O=S(=O)(O)O`, the Potency result in assay [1], in assay [2], in assay [6], in assay [19], in assay [7] and in assay [8] was “inactive” in each case. Besides, the Potency entry in assay [9], in [10], in [11], in assay [12], in assay [13] and in assay [14] was “inactive” in each case. Besides, the Potency result in [15] and in assay [16] was “inactive” each time. In addition, the compound was classed as inactive in assay [3] and in assay [17]. In addition, in assay [20], the max response was -2.52% (inactive) [middle of 6 runs].
As to `CCNc1nc(Cl)nc(NCC)n1`, the Potency in [1] is 55.2 µM (active) and inactive. Moreover, the Potency result in assay [2], in [4], in [6], in [7], in assay [8] and in assay [9] was “inactive” in each case. The Potency entry in [11], in [12], in assay [13], in assay [14], in [15] and in [16] was “inactive” throughout. The call in assay [3] and in assay [17] was inactive. In addition, the activity change, positive = activation is -12% (inactive) in assay [5] (at 42.5 µM (top of the series)); -3.33% (inactive) and -18.8% (inactive) in assay [5] (at 92.4 µM (top of the series)). In addition, the max response in [20] is -0.397% (inactive) and 5.74% (inactive) and 5.58% (inactive).
With `CCCC[n+]1ccccc1C`, the Potency result in [1], in assay [2], in [18], in assay [6], in assay [7] and in assay [8] was “inactive” throughout. The Potency entry in [9], in assay [11], in assay [12], in assay [13], in [14] and in [15] was “inactive” in each case. For the same compound, the Potency result in assay [16] was “inactive”. In addition, the result in [3] and in assay [17] was inactive. The max response in assay [20] is 0.73% (inactive) [middle of 6 runs].
For the compound `CC[n+]1ccccc1`, the Potency result in [1], in assay [2], in assay [6], in [7], in assay [9] and in assay [10] was “inactive” in each case. Besides, the Potency result in assay [11], in assay [12], in assay [13], in assay [15] and in [16] was “inactive” each time. Also, the outcome in assay [3] and in [17] was inactive. In addition, the Potency result in [19] is “inactive and 38.6 µM (active)”; in [8] it was “inactive and 34.8 µM (active)”; in assay [20] it was 21.7 µM (active); in assay [14] it was “inactive and 49.1 µM (active)”. The max response in assay [20] is 9.29% (inactive) [middle of 4 runs].
With `COCC(=O)N(c1c(C)cccc1C)C(C)C(=O)OC` (stereo not given), the Potency entry in assay [1], in assay [2], in assay [18], in assay [4], in assay [6] and in [7] was “inactive” throughout. Moreover, the Potency result in [8], in assay [9], in assay [11], in assay [12], in assay [13] and in assay [14] was “inactive” throughout. Moreover, the Potency result in [15] and in assay [16] was “inactive” throughout. For the same compound, the call in assay [3] and in assay [17] was inactive. For the same compound, the activity change, positive = activation was 5.38% (inactive) in assay [5] (at 42.5 µM (top of the series)); 1.31% (inactive) and 1.04% (inactive) in assay [5] (at 92.4 µM (top of the series)). In addition, the max response in assay [20] is 7.37% (inactive) and 3.62% (inactive) and 0.316% (inactive).
On to `CC[N+]1(C)CCCC1`, for which the Potency entry in assay [1], in assay [2], in [6], in [7], in assay [8] and in assay [9] was “inactive” each time. The Potency result in [10], in [11], in assay [12], in [13], in [14] and in [15] was “inactive” throughout. For the same compound, in [16], the Potency entry is “inactive”. In addition, the call in assay [3] and in [17] was inactive. Further, the Potency result in assay [19] is “inactive and 21.9 µM (active)”.
As to `CCCCCCn1cc[n+](C)c1`, the Potency result in assay [1], in [2], in [18], in assay [6], in assay [7] and in assay [9] was “inactive” each time. The Potency result in assay [11], in assay [12], in assay [13], in assay [15] and in assay [16] was “inactive” in each case. For the same compound, the compound was classed as inactive in assay [3] and in assay [17]. Besides, the Potency entry is “inactive and 35.4 µM (active)” in [8]; “inactive and 50 µM (active)” in [14].
`O=c1nc(O)n(Cl)c(=O)n1Cl`: the Potency entry in assay [1], in assay [2], in [4], in [6], in [19] and in assay [7] was “inactive” each time. Moreover, the Potency entry in assay [8], in assay [9], in assay [11], in [12], in assay [13] and in [14] was “inactive” each time. Also, the Potency result in assay [15] and in [16] was “inactive” in each case. In addition, the compound was called inactive in assay [3] and in [17]. Further, in [5] (at 92.4 µM (top of the series)), the activity change, positive = activation was 9.16% (inactive) and 1.98% (inactive) and 3.37% (inactive). Moreover, the max response in assay [20] was 3.95% (inactive) and 2.22% (inactive).

Values taken from PubChem BioAssay (Tox21).
